The target of experiment [1] is Lysosomal acid glucosylceramidase (Homo sapiens) (UniProt P04062). In words: Glucocerebrosidase-p2 (AID 348; in the data active = potency below about 10 µM; also: potency is read from the fitted curve at half-maximal effect). Particulars: purified GBA, blue fluorogenic substrate, 40 min. A digest of the protocol:
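Normal human glucocerebrosidase (0.2 nM) with blue fluorogenic substrate (80 uM final) in citrate/phosphate pH 5.9 with 10mM sodium taurocholate, 0.01% tween-20; 40 min RT, NaOH/glycine stop; fluorescence Ex 365/Em 440; AC50 from a titration from 0.6 nM upwards.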

A short description of experiment [2]: AP1 Signaling Pathway (AID 357; active = well fitted curve in either direction with a large enough effect, not every such curve was filed as active;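 also: ME-180 reporter cells stimulated with EGF at its EC50 level; % is scaled to controls: 0 for no effect and ±100 for the full control effect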). The note with it: ME-180 AP-1-bla reporter, EGF-induced, beta-lactamase ratio, 5 h; at 7.69 µM (top of the series) unless noted. The method, boiled down:
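AP-1-bla ME-180 cells, Opti-MEM + 0.5% dialyzed FBS, plated overnight 37 °C. Cpd titration + EC50 EGF, 5 h 37 °C. CCF4 2.5 h RT; ex 405, em 460/530 ratio → %activity, AC50.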

Experiment [3] can be described thus: NFAT Signaling Pathway (AID 444; active = well fitted curve in either direction with a large enough effect, not every such curve was filed as active;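 also: carbachol stimulus at about its EC50 of 1 µM final; % is scaled to controls: 0 for no effect and ±100 for the full control effect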). The note with it: Jurkat NFAT-bla M1, carbachol, beta-lactamase ratio, 5 h; at 7.69 µM (top of the series) unless noted. The method, boiled down:
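Jurkat cells carrying an NFAT-driven β-lactamase reporter and co-transfected muscarinic M1 receptor were treated with compound plus carbachol (1 uM final, an EC50 level) for 5 h at 37 °C. CCF4 loading followed for 1 h at RT; 460/530 nm ratio gave %activity.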

Experiment [4] is described as follows: Stat Signaling Pathway (AID 446; active = well fitted curve in either direction with a large enough effect, not every such curve was filed as active;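 also: ME-180 cervical cancer cells given 40 pM IL-6 alongside compound; SIE-controlled beta-lactamase reporter measured as 460/530 nm FRET emission ratio; % is scaled to controls: 0 for no effect and ±100 for the full control effect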). The note with it: ME-180 (cervical carcinoma) SIE beta-lactamase reporter, IL-6 stimulated, 5 h; at 7.69 µM (top of the series) unless noted. The method, boiled down: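 Overnight-plated ME-180 cells bearing a STAT Inducible Element beta-lactamase reporter; 5 h co-exposure to compound and 40 pM IL-6; values normalized to 300 pM IL-6 and 125 nM JAK inhibitor controls.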

The target in experiment [5] is Glucocorticoid receptor (Homo sapiens) (UniProt P04150). In words: GR-GFP Redistribution (AID 450;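 active = compounds whose dose series gives a full or clear partial fitted curve of increased nuclear translocation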; also: potency is read from the fitted curve at half-maximal effect). Particulars: U2OS GR-GFP nuclear translocation, laser cytometry, 2 h.
Sequence of Glucocorticoid receptor (Homo sapiens) (P04150 whole entry, looked up, the tested form may be a part): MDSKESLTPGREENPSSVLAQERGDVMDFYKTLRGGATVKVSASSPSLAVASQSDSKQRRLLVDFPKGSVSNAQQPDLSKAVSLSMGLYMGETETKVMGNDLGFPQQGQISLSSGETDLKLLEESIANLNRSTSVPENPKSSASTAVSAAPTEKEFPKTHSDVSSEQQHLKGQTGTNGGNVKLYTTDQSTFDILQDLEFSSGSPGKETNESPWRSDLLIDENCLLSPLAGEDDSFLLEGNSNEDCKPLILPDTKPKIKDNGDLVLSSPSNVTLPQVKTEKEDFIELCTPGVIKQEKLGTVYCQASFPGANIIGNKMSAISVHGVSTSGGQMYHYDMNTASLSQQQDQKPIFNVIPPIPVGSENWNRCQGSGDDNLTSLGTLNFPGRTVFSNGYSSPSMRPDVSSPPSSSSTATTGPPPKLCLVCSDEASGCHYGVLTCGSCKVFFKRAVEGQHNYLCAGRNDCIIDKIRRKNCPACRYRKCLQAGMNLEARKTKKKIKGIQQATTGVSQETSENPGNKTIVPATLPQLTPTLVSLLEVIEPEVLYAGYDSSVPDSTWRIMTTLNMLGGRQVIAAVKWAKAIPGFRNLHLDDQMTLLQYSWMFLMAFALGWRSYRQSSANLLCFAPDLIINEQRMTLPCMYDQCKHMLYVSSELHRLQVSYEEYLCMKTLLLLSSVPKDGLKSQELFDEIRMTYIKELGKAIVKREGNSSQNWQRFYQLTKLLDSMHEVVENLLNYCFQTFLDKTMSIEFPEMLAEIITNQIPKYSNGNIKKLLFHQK
The target is the same in experiment [6]. In words: GR-EFC Redistribution (AID 451; calls by dose curve; also: potency is read from the fitted curve at half-maximal effect). The note with it: CHO-K1 GR-EFC translocation, beta-gal luminescence, 2 h. A digest of the protocol: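 CHO-K1 cells stably expressing nuclear-localized β-gal enzyme acceptor and GR fused C-terminally to the enzyme donor fragment; ligand-driven nuclear translocation restores β-gal by complementation. Compounds titrated up to 46 uM final, 2 h at 37 °C; luminescence read.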

The target in experiment [7] is Mitogen-activated protein kinase 10 (Mus musculus) (UniProt Q61831). In words: JNK3 AlphaScreen Assay (AID 530; active = well fitted curve in either direction with a large enough effect, not every such curve was filed as active;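 also: kinase came from lysate of stimulated human HepG2 cells; signal reports phosphorylation of biotinylated GST-cJun 1-79 at Ser73 with 10 µM ATP; % is scaled to controls: 0 for no effect and ±100 for the full control effect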). Particulars: JNK3 lysate, c-Jun phosphorylation; series mostly up to 57.1 µM. The method, boiled down:
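Biotinylated GST-cJun(1-79) served as substrate for JNK3 in HepG2 lysates stimulated with IL-1beta and TNF-alpha. ATP was 10 uM final, pH 7.6. Ser73 phosphorylation was quantified by AlphaScreen (680 nm excitation).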
Background: In Alpha technology, singlet oxygen from a donor bead excites a nearby acceptor bead.

The target of experiment [8] is 3',5'-cyclic-AMP phosphodiesterase 4B (Homo sapiens) (UniProt Q07343). In words: qHTS Assay for Inhibitors of PDE-IV (AID 607; active = well fitted activation curve with a large enough effect in the main read-out, with a control signal flat, not every such curve was filed as active; also: % of control where 0% means no effect). The note with it: HEK293 ACTOne CNG channel cells, membrane potential fluorescence; series mostly up to 22.9 µM. A digest of the protocol:
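Live HEK293 cells with a modified cyclic nucleotide-gated (CNG) channel report intracellular cAMP via membrane-potential dye fluorescence (ex 535/em 590 nm). Endogenous PDE-IV was targeted. Compounds were tested at up to 22.9 uM final; RO 20-1724 100 uM served as control.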
(qHTS replaces the single test concentration by a dilution series.)

Experiment [9] can be described thus: qHTS Assay for Lipid Storage Modulators (AID 1519; calls by dose curve). The note with it: Drosophila S3 cells, BODIPY lipid droplet/cell ratio, laser cytometry, cells loaded with oleic acid; for activity change, negative = inhibition: at 57.5 µM (top of the series). A digest of the protocol:
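Cells seeded at 5,000 per well were treated with compounds over a concentration series and loaded with oleic acid (400 uM, as added). Lipid droplet fluorescence (488 nm excitation, 500-530 nm channel) was read by laser-scanning cytometry and normalized to 20 uM Triacsin C.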

Experiment [10] deals with Dual specificity protein kinase CLK4 (Homo sapiens) (UniProt Q9HAZ1). In words: qHTS Assay for Inhibitors of CDC-like Kinase 4 (Kinase-Glo Assay) (AID 1770). Also: % is scaled to controls: 0 for no effect and ±100 for the full control effect; nearly all actives have a fitted effect of over 65% in size. The note with it: recombinant Clk4, Kinase-Glo ATP depletion luminescence; series mostly up to 66.7 µM. The method, boiled down: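 Inhibition was judged from remaining ATP, measured by Ultra-Glo luciferase bioluminescence after Clk4 (25 nM) had acted on RS peptide at 1 uM ATP for 4.5 hours, room temperature.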
Sequence of Dual specificity protein kinase CLK4 (Homo sapiens) (Q9HAZ1 whole entry, looked up): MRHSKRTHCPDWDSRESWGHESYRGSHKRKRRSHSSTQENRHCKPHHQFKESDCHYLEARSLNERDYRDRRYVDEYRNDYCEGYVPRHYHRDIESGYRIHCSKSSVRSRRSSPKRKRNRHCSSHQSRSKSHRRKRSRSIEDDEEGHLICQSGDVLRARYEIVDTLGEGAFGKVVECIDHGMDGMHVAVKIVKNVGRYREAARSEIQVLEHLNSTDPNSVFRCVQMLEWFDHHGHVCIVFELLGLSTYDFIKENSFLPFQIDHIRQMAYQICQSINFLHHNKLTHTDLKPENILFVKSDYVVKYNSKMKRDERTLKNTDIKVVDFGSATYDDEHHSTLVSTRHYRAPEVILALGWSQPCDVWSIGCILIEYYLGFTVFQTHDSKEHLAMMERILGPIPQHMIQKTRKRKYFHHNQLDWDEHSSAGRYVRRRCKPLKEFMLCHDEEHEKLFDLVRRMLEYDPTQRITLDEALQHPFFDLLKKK

The target is the same in experiment [11]. In words: qHTS Assay for Inhibitors of CDC-like Kinase 4 (ADP-FP Assay) (AID 1795).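 Also: recombinant human CLK4 phosphorylating RS repeat peptide at 1 µM ATP; % is scaled to controls: 0 for no effect and ±100 for the full control effect; nearly all actives have a fitted effect of over 60% in size.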 Particulars: Transcreener ADP fluorescence polarization; series mostly up to 50 µM. The method, boiled down: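 Inhibition of ADP formation by 6.25 nM Clk4 is measured using 1 uM ATP and 100 uM RS repeat peptide over one hour. Produced ADP displaces a fluorescent tracer from antibody, lowering polarization.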

Experiment [12] addresses Ubiquitin carboxyl-terminal hydrolase 1 (Homo sapiens) (UniProt O94782). In words: Inhibitors of USP1/UAF1: Pilot qHTS (AID 504865). Also: nearly all actives have a fitted effect of over 35% in size. Also: potency is read from the fitted curve at half-maximal effect. The note with it: purified USP1/UAF1, Ub-rhodamine cleavage fluorescence; series mostly up to 54.9 µM. A digest of the protocol: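 Kinetic fluorescence assay: 1nM USP1/UAF1, 15 min compound preincubation, then 150nM Ub-Rho; 480/540 nm.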
Experiment [13] in a line: Primary qHTS for small molecule stabilizers of the endoplasmic reticulum resident proteome: Secreted ER Calcium Modulated Protein (SERCaMP) assay (AID 1508630). Also: % is scaled to controls: 0 for no effect and ±100 for the full control effect. Particulars: SH-SY5Y GLuc-SERCaMP (Gaussia luciferase released on ER calcium loss) secretion, thapsigargin, luminescence; series mostly up to 38.4 µM. A digest of the protocol:
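The SH-SY5Y reporter protocol was run at 3 concentrations up to 38.3 uM (primary) or 11 concentrations (follow-up): 16 h compound, 100 nM thapsigargin for 4 h, then extracellular luciferase luminescence.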

The target in experiment [14] is Cytochrome P450 1A2 (Homo sapiens) (UniProt P05177). In words: p450-cyp1a2 (AID 410; calls by dose curve; also: potency is read from the fitted curve at half-maximal effect;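 as to activity change, negative = inhibition: -100% = full effect of reference inhibitor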). The note with it: recombinant CYP1A2, luciferin-ME demethylation, luminescence; series mostly up to 57 µM. A digest of the protocol:
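Read-out is luminescence from luciferin produced by CYP1A2 demethylation of Luciferin-ME (100uM, at Km). Detection reagent stopped the 60 min NADPH-dependent reaction; signals were normalized to 57 uM furafylline.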

Experiment [15] addresses Dual specificity protein kinase CLK4 (Homo sapiens) (UniProt Q9HAZ1). In words: qHTS Assay for Inhibitors of CDC-like Kinase 4 (ADP-Glo Assay) (AID 1771). Also: % is scaled to controls: 0 for no effect and ±100 for the full control effect; nearly all actives have a fitted effect of over 70% in size. Particulars: recombinant CLK4, ADP-Glo luminescence; series mostly up to 80 µM. A digest of the protocol: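 In this ADP-Glo format, 1 uM ATP and 100 uM RS peptide served as substrates for 25 nM Clk4 in Mg2+/EGTA/DTT/Triton buffer; reactions ran 1 hr at room temperature before luminescent ADP quantification.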

In experiment [16] the target is Cytochrome P450 3A4 (Homo sapiens) (UniProt P08684). In words: qHTS Assay for Activators of Cytochrome P450 3A4 (AID 885). Also: nearly all actives have a fitted effect of over 65% in size. Particulars: recombinant CYP3A4, Luciferin-PPXE luminescence, 60 min; series mostly up to 57.1 µM. The method, boiled down:
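Using 20nM recombinant human CYP3A4 in potassium phosphate (200mM), substrate Luciferin-PPXE at 25uM, luminescent luciferin detection followed a 60-min RT NADPH reaction; data scaled to 57 uM ketoconazole.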

Experiment [17] deals with Cytochrome P450 2C19 (Homo sapiens) (UniProt P33261). In words: qHTS Assay for Inhibitors and Substrates of Cytochrome P450 2C19 (AID 899). Also: potency is read from the fitted curve at half-maximal effect; nearly all actives have a fitted effect of over 60% in size. Particulars: recombinant CYP2C19, luciferin-H EGE luminescence; series mostly up to 57.1 µM. A digest of the protocol:
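In 50mM KPO4, the reaction held 5nM enzyme and KM-level (10uM) Luciferin-H EGE; it ran 60 min at 37C after NADPH regeneration and a 10 min compound preincubation. Luminescence values were scaled to 57uM ketoconazole as complete inhibition.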

Where [18] appears, read: measured here: cell count channel max response.
Where [19] appears, read: measured here: lipid channel max response.

Results on 6 molecules are retold here after PubChem BioAssay (NCATS).

Results filed as inconclusive are left out. Calls of active or inactive are those of the source. Unless noted, calls follow the shape of the dose curve; as a rule, active = well fitted curve in the direction sought with a large enough effect; inconclusive = small, poorly fitted or top-dose-only effect, or another doubt; inactive = no such curve, though single readings can be large; an effect the other way counts as inactive or inconclusive.

Sequence of Ubiquitin carboxyl-terminal hydrolase 1 (Homo sapiens) (O94782 whole entry, looked up): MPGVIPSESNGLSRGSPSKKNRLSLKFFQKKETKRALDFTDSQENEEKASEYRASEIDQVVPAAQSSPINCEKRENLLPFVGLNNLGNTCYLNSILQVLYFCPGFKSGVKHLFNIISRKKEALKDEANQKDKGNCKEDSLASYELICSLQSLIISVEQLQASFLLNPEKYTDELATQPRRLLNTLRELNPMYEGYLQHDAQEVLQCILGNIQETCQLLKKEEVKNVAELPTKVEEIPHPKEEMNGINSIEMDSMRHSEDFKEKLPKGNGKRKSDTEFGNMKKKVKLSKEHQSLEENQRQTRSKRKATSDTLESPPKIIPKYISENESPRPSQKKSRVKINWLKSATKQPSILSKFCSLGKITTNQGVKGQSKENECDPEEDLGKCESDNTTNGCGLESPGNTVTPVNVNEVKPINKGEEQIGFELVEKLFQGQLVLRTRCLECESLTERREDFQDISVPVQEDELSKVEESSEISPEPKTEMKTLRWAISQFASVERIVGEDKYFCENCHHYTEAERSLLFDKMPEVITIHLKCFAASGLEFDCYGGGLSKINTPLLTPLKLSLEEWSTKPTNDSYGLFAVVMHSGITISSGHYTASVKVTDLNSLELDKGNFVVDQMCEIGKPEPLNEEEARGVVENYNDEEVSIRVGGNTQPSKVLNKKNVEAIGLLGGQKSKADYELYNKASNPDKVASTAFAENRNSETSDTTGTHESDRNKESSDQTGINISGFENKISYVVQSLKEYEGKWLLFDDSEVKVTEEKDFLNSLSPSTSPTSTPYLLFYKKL
Sequence of Cytochrome P450 1A2 (Homo sapiens) (P05177 whole entry, looked up): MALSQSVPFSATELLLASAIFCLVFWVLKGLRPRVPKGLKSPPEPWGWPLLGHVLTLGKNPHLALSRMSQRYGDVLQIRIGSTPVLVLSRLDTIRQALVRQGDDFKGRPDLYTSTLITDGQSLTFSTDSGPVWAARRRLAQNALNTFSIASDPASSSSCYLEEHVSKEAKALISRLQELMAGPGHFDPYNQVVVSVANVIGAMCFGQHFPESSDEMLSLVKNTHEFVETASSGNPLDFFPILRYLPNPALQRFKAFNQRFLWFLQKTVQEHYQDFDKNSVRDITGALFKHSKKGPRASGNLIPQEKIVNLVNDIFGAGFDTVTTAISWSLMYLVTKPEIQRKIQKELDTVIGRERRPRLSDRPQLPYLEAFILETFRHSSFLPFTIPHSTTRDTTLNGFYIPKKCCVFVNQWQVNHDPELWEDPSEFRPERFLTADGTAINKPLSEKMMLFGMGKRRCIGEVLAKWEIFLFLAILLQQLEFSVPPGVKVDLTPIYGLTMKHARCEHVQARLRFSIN
Sequence of Lysosomal acid glucosylceramidase (Homo sapiens) (P04062 whole entry, looked up): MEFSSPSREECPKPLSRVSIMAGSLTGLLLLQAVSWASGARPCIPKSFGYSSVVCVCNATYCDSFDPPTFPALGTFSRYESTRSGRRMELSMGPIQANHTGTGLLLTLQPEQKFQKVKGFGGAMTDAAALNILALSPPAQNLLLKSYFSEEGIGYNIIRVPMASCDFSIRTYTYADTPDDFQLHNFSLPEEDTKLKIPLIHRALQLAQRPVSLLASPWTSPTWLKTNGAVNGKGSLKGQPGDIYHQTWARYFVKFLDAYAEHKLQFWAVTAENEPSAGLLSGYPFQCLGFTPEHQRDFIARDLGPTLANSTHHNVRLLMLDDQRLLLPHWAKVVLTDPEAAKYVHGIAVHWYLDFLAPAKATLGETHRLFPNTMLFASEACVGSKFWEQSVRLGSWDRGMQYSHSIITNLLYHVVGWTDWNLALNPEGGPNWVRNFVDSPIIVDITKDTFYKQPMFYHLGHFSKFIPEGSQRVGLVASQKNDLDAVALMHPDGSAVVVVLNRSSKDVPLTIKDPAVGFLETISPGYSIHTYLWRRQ
Sequence of Cytochrome P450 3A4 (Homo sapiens) (P08684 whole entry, looked up): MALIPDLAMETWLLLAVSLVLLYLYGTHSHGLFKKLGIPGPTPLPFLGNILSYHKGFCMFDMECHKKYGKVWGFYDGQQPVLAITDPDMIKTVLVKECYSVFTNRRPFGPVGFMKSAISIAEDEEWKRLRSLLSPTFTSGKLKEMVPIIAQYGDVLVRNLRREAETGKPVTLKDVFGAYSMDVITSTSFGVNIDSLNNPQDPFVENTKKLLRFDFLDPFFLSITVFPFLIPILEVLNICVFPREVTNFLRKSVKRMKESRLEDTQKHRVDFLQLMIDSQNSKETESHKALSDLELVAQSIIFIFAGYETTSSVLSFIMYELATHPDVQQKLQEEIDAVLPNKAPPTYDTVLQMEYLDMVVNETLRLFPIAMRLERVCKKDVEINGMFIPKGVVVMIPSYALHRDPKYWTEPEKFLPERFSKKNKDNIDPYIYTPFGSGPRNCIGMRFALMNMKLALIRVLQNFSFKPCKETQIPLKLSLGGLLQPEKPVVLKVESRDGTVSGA
Sequence of 3',5'-cyclic-AMP phosphodiesterase 4B (Homo sapiens) (Q07343 whole entry, looked up): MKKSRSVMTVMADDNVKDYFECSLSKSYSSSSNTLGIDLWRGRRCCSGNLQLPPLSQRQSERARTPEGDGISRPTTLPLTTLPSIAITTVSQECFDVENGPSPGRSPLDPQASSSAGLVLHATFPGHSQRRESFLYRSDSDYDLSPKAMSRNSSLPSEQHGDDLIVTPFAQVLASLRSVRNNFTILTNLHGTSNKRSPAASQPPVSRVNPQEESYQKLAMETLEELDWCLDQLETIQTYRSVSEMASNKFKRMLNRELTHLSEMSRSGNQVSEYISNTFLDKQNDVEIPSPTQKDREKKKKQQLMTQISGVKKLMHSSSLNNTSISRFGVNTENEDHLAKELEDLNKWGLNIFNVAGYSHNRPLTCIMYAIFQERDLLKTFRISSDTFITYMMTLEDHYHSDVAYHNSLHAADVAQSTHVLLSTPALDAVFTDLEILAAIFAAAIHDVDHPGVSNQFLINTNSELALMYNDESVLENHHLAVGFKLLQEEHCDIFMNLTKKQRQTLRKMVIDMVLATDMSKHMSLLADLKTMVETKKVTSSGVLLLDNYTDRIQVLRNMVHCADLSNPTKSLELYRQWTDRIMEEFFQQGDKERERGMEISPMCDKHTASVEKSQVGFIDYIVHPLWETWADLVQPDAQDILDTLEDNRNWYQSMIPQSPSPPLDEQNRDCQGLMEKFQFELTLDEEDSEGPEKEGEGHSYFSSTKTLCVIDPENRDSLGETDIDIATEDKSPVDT
Sequence of Cytochrome P450 2C19 (Homo sapiens) (P33261 whole entry, looked up): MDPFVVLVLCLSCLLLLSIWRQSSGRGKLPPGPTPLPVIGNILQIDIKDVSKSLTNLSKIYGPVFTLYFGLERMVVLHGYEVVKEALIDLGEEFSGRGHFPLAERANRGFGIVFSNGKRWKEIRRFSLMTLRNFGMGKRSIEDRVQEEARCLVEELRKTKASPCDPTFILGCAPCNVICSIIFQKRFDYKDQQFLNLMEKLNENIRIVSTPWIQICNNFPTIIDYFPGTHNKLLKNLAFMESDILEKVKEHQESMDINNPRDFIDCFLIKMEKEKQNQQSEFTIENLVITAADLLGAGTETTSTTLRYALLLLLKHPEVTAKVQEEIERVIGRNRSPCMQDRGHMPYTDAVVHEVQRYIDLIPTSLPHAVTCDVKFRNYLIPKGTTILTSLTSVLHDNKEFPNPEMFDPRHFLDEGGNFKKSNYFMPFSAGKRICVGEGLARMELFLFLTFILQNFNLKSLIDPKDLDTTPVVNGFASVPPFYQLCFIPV

For `COc1cccc(Cn2c(=O)c(-c3ccc(F)cc3)nc3cnc(OC)nc32)c1`, the Potency was > 11.4 µM (inactive) in experiment [1], > 9.22 µM (inactive) in experiment [5] and > 46 µM (inactive) in experiment [6]. Besides, the activity change, negative = inhibition is -1.52% (inactive) in experiment [2], -0.296% (inactive) in experiment [3] and 7.13% (inactive) in experiment [9]. Further, the activity, negative = inhibition in experiment [4] is 6.3% (inactive). Besides, the molecule was classed as inactive in [7]. In addition, the Potency entry in experiment [8], in [10], in [11], in experiment [12] and in experiment [13] was “inactive” in each case. Moreover, the max response in experiment [9] (setting [18]) came out at 25.9%; in experiment [9] (setting [19]), 31.8%.

In the case of `Cn1cc(-c2nc3cncnc3n(Cc3ccc(F)cc3)c2=O)c2ccccc21`, the figures for the activity change, negative = inhibition in [2], in experiment [3] and in experiment [9] were -19.3% (inactive), -18.4% (inactive) and 6.13% (inactive), respectively. In addition, the Potency in experiment [14] was 1.26 µM (active); in experiment [5], > 9.22 µM (inactive); in [6], > 46 µM (inactive). Besides, the activity, negative = inhibition in [4] was -7.96% (inactive). Besides, in experiment [7], the outcome was inactive. The max response turned out to be 15.3% in experiment [9] (setting [18]) and 20.1% in [9] (setting [19]). Further, the Potency result in [10], in experiment [15], in [12] and in experiment [13] was “inactive” in each case.

With `O=c1c(-c2cccs2)nc2cnc(N3CCOCC3)nc2n1-c1ccccc1`, the Potency in [1] was > 11.4 µM (inactive); in experiment [14], 5.01 µM (active); in experiment [5] it was > 9.22 µM (inactive); in experiment [6] it was > 46 µM (inactive). Moreover, the activity change, negative = inhibition was 25.6% (inactive) in experiment [2], 2.23% (inactive) in experiment [3] and -15.1% (inactive) in experiment [9]. The Potency result in experiment [16], in experiment [10], in experiment [11] and in experiment [13] was “inactive” throughout. Also, the values for the max response in [9] (setting [18]) and in [9] (setting [19]) were 13.7% and -6.13%, respectively.

Consider `FC(F)(F)c1ccccc1-c1nccc(NCc2cccs2)n1`, for which the Potency in experiment [1] is > 11.4 µM (inactive); in experiment [14], 1.26 µM (active); in [5], > 46 µM (inactive); in [6] it was > 46 µM (inactive); in [17] it was 2 µM (active); in [12], 11.2 µM (active). Besides, the values for the activity change, negative = inhibition in experiment [2], in experiment [3] and in experiment [9] were 2% (inactive), -3.1% (inactive) and 5.22% (inactive), respectively. Also, the activity, negative = inhibition in [4] was -15.9% (inactive). Moreover, the outcome in [7] was inactive. In addition, the Potency entry in [16], in experiment [10], in experiment [11] and in [13] was “inactive” in each case. For the same molecule, the values for the max response in experiment [9] (setting [18]) and in experiment [9] (setting [19]) were 6.69% and 8.2%, respectively.

On to `COc1ccc(-n2c(=O)c(C)nc3cnc(OC)nc32)cc1`, for which the Potency in experiment [1] was > 11.4 µM (inactive); in [5] it was > 9.22 µM (inactive); in experiment [6], > 46 µM (inactive). The activity change, negative = inhibition was 13.3% (inactive) in experiment [2], 3.92% (inactive) in experiment [3] and 4.38% (inactive) in experiment [9]. Further, the Potency result in [14], in experiment [8], in [16], in experiment [10], in experiment [11] and in experiment [12] was “inactive” each time. Also, in experiment [13], the Potency result is “inactive”. Further, the activity, negative = inhibition in [4] was -15.2% (inactive). In addition, in experiment [7], the molecule was classed as inactive. Also, the values for the max response in experiment [9] (setting [18]) and in experiment [9] (setting [19]) were 12% and 18.2%, respectively.

On to `COCCn1c(=O)c(-c2cn(C)c3ccccc23)nc2cnc(Oc3cccc(Cl)c3)nc21`, for which the Potency in experiment [1] was > 11.4 µM (inactive); in experiment [5] it was > 9.22 µM (inactive); in experiment [6] it was > 46 µM (inactive). Further, the activity change, negative = inhibition in experiment [2] is -7.97% (inactive); in experiment [3], 5.68% (inactive); in experiment [9], -4.01% (inactive). Besides, in experiment [4], the activity, negative = inhibition was 3.06% (inactive). In addition, the Potency entry in experiment [8], in experiment [10], in experiment [11], in [12] and in [13] was “inactive” each time. The max response in [9] (setting [18]) was found to be 23.7%; in [9] (setting [19]), 16.7%.
